# Screening results from PubChem.
# In the library only some 0.71% were active in any assay of this set; here they are far more common.
# ERG Ets-DNA blk: blocks human ERG Ets domain binding to DNA | fluorescence polarization, His-ERG Ets domain / labelled DNA | 370,000 tested, 0.028% active | P11308 | AID 624246 | Potency, µM (top dose mostly 76.9 µM), for the others: at the highest dose FP activity, negative = inhibition, hits mostly inhibitors; active = well fitted inhibition curve with a large enough effect in the polarisation, with a control signal flat; inconclusive = small, poorly fitted or top-dose-only effect, or effect the other way, or a change in a side signal; inactive = no such curve, though single readings can be large or run the other way; the % refers to the polarisation;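 also: polarization taken with two DNA probes labelled with fluorescein and Texas red; % of control where 0% means no effect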
#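 His-tagged ERG Ets domain (1 uM in the protein solution; 300mM KCl, 50mM Tris-HCl, 1mM EDTA, 1mM DTT, pH 7.5) received compound, then a probe mix of 5 nM fluorescein-DNA and 100nM Texas-615-DNA. Fluorescence polarization was read for both dyes.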
# RECQ1 inh-1: inhibitors of human RECQ1 DNA helicase; P46063; RECQ1 DNA unwinding, red fluorescence kinetic read; Potency, µM (titrated, usually from 57.3 µM), for the others: at the highest dose activity, negative = inhibition, most hits filed as inhibitors; 240,000 tested, 0.54% active; AID 2549;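 also: plate controls were vehicle for no effect and no enzyme for full effect; nearly all actives have a fitted effect of over 30% in size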
#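 50 nM RECQ1T1 preincubated 15 min with compound in Tris pH 8.0 buffer with MgCl2, DTT, Tween-20 and 2.5 ug/ml poly(dI-dC); started with 200 nM TAMRA/BHQ-2 forked duplex and 2 mM ATP. Unwinding read as fluorescence (525/598 nm), two reads 2 h apart.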
# TRb SRC2 PPI: disrupts binding of human TR beta to SRC2. TRbeta-SRC2 peptide binding, fluorescence polarization; receptor liganded with 1 µM T3. Potency, µM (series often up to 106 µM), for the others: at the top dose activity change, negative = inhibition, actives largely listed as inhibitors. 280,000 tested, 0.065% active. P10828;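 also: plate controls were bound peptide for no effect and peptide without receptor for full effect; nearly all actives have a fitted effect of over 50% in size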
#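 Binding of a 20-amino-acid Texas Red SRC2 peptide (20 nM) to TRb ligand-binding domain (0.6 uM) with agonist T3 at 1 uM was followed by fluorescence polarization after a 5 hr room-temperature incubation.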
# RGS12 GoLoco inh: blocks human Gai1 binding to RGS12 GoLoco peptide, red readout | 230,000 tested, 0.44% active | AID 880 | Gai1:RGS12 GoLoco peptide FP, rhodamine, 10 min | Potency, µM (doses to about 61.6 µM), inactives show at the highest dose activity, negative = inhibition, most hits filed as inhibitors; active = well fitted inhibition curve with a large enough effect, not every such curve was filed as active; inactive = no such curve, though single readings can be large or run the other way; also: % is scaled to controls: 0 for no effect and ±100 for the full control effect; nearly all actives have a fitted effect of over 30% in size
# TR SRC2 fluor cs: Texas Red fluorescence interference in TRb-SRC2 counter-screen. TRb/SRC2 Texas Red total fluorescence interference. 280,000 tested, 0.29% active. Potency, µM (highest dose often 106 µM), for the others: at the highest dose fluorescence change, negative = quenching; active = well fitted curve in either direction with a large enough effect; inconclusive = small, poorly fitted or top-dose-only effect; also: % is scaled to controls: 0 for no effect and ±100 for the full control effect
#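 Flags fluorescent or light-absorbing compounds by total fluorescence, S + 2P, at 555 nm excitation and 632 nm emission. Mixture: 20 nM Texas Red SRC2 peptide, 0.6 uM human TRb LBD, 1 uM T3, 5% DMSO; compound exposure 5 h at ambient temperature.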
# BLM helicase inh: blocks DNA unwinding by human BLM helicase. P54132. recombinant BLM DNA unwinding, fluorescence dequenching. 350,000 tested, 0.2% active. Potency, µM (top dose mostly 56.1 µM), inactives show top-dose activity change, negative = inhibition, actives largely listed as inhibitors;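 also: plate controls were vehicle for no effect and no enzyme for full effect; nearly all actives have a fitted effect of over 35% in size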
# Target sequence (P54132 whole entry, looked up): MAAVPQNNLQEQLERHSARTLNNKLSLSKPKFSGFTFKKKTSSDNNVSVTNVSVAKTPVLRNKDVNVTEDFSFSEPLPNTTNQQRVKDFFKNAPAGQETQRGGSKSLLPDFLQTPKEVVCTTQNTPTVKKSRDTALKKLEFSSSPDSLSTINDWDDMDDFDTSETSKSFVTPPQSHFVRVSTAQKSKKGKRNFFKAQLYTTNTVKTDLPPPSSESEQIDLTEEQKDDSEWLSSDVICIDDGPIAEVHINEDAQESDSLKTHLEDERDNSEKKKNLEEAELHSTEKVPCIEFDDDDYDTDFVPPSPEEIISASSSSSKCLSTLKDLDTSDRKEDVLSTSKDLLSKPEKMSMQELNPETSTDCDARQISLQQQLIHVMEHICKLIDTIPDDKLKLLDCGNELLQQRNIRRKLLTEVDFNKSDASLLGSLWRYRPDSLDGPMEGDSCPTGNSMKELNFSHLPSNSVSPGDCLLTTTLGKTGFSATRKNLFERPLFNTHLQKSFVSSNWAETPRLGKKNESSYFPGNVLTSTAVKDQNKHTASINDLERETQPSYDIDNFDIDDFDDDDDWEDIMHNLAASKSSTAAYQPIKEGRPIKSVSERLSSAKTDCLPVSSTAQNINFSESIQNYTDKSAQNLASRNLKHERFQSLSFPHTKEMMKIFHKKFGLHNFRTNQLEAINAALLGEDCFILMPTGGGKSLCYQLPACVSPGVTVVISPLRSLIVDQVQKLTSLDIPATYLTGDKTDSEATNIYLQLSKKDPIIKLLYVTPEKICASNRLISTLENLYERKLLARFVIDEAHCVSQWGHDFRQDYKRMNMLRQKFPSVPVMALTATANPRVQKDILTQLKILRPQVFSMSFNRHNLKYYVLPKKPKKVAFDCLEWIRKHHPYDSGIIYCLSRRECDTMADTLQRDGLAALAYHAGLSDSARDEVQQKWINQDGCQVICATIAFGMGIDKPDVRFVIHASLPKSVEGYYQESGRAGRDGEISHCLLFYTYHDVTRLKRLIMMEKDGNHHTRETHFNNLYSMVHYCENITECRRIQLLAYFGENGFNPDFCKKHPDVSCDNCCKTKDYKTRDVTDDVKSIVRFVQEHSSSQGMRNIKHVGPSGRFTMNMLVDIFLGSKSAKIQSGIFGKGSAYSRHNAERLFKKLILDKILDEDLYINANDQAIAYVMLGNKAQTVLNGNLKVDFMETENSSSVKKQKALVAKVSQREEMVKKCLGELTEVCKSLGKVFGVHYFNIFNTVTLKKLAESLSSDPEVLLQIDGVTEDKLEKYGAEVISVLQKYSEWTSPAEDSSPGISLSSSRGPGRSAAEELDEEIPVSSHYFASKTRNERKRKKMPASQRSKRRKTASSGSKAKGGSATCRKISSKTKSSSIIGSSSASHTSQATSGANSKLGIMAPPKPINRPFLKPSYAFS
# RECQ1 conf: confirmation of human RECQ1 helicase inhibitors; Potency, µM (doses to about 229 µM), without a hit: top-dose activity change, negative = inhibition, actives largely listed as inhibitors; shares compounds with RECQ1 inh-1; RECQ1 helicase DNA unwinding, fluorescence; AID 2708; 610 tested, 28% active; also: % is scaled to controls: 0 for no effect and ±100 for the full control effect; nearly all actives have a fitted effect of over 45% in size
# RECQ1 ADP FP: counter-screen for RECQ1 inhibitors: ADP displacement; AID 2711; ADP fluorescence polarization displacement counterscreen; shares compounds with RECQ1 inh-1; Potency, µM (doses to about 228 µM), for inactives: at the highest dose activity change, negative = inhibition, most hits filed as inhibitors; 530 tested, 27% active; also: % is scaled to controls: 0 for no effect and ±100 for the full control effect; nearly all actives have a fitted effect of over 45% in size
# RECQ1 inh-2: confirmation of human RECQ1 helicase inhibitors | shares compounds with RECQ1 inh-1 | recombinant RECQ1 DNA unwinding, red fluorescence | Potency, µM (series often up to 119 µM), for inactives: at the top dose activity, negative = inhibition, hits mostly inhibitors | 1,100 tested, 15% active | AID 504841; also: % is scaled to controls: 0 for no effect and ±100 for the full control effect; nearly all actives have a fitted effect of over 50% in size
# * = called active by the depositor; i = inactive; ? = inconclusive; . = no result given; [ ] = another dose, or the depositor's remark. Unless noted, calls follow the shape of the dose curve; as a rule, active = well fitted curve in the direction sought with a large enough effect; inconclusive = small, poorly fitted or top-dose-only effect, or another doubt; inactive = no such curve, though single readings can be large; an effect the other way counts as inactive or inconclusive. Potency is read from the fitted curve at half-maximal effect.
SMILES,ERG Ets-DNA blk,RECQ1 inh-1,TRb SRC2 PPI,RGS12 GoLoco inh,TR SRC2 fluor cs,BLM helicase inh,RECQ1 inh-2,others
CC(=O)Nc1ccc(NC(=S)NC(=O)c2ccc(C(C)(C)C)cc2)cc1,.,.,.,.,.,-11.2%,.,
Cc1ccc(S(=O)(=O)Nc2csc(C)c2C(=O)O)cc1,5.8%,?,1.8%,-3.5%,-0.5%,-2.2%,?,
COc1ccc(CCNc2ncnc3cc(OC)c(OC)cc23)cc1OC,5.2%,i,3.7%,15.0%,-2.7%,-10.1%,.,
O=C1CCC=C1C(O)c1ccc2c(c1)OCO2 (configuration not stated),.,i,12.2%,-2.3%,0.9%,3.7%,.,
COc1ccc(C(=O)NCC(c2cccnc2)N2CCc3ccccc32)cc1OC (configuration not stated),5.9%,.,-6.2%,.,1.6%,-6.7%,.,
O=C(NCc1ccccn1)C1CCN(S(=O)(=O)c2cc(Cl)ccc2Cl)CC1,11.5%,?,-1.1%,0.0%,-0.8%,0.0%,-3.9%,
C/C(N=NC(=[SH+])SCc1ccccc1)=C1\C=CC=CN1.[Cl][Cu],.,.,.,-31.8%[14.2 µM],.,.,.,
O=c1/c(=C/c2ccco2)sc2nc(-c3ccccc3Br)nn12,-6.4%,15.8µM*,-10.5%,54.7%,?,-21.0%,?,RECQ1 conf=-12.3%[114 µM];RECQ1 ADP FP=-5.8%[91.9 µM]
COC(=O)[C@@H](NC(=O)N1CCc2nc(COc3ccccc3)c3c(c2C1)CO[C@@H](C)C3)C(C)C,.,5.9%[11.5 µM],0.6%[11.2 µM],-11.6%[14.2 µM],-2.9%[11.2 µM],-4.0%[12.4 µM],.,
O=c1cc(-c2ccc(O)cc2)oc2cc(O[C@@H]3O[C@H](CO)[C@H](O)[C@H](O)[C@H]3O)cc(O)c12,.,-9.7%,-2.3%,.,0.6%,-0.3%,.,
Cc1cc(C2C(=O)CC(=O)CC2c2ccccc2)on1 (configuration not stated),8.9%,25.1µM*,-24.4%,16.0%,0.8%,-14.4%,?,
COc1ccc(-c2csc(N3CCN(c4cc(C)nc5ccccc45)CC3)n2)cc1OC,-0.7%,14.1µM*,1.9%,7.0%,-3.3%,-4.6%,-11.5%,RECQ1 conf=-3.1%[114 µM];RECQ1 ADP FP=?
CCCCc1nc2c(c3c1C[C@H](C)OC3)CN(C(=O)N[C@H](C(=O)OC)C(C)C)CC2,.,6.3%[11.5 µM],2.1%[11.2 µM],0.6%[14.2 µM],-3.7%[11.2 µM],-1.2%[12.4 µM],.,
COc1cccc(-c2nnc3n2N=C(c2ccccc2OC)CS3)c1,.,i,-1.1%,.,0.7%,5.4%,.,
CCN(c1ccccc1)S(=O)(=O)c1cc(C(=O)O)ccc1C,-1.4%,28.2µM*,-2.6%,12.3%,-3.1%,-1.1%,?,
OC[C@H]1NC[C@H](O)[C@@H](O)[C@@H]1O,.,11.4%,5.3%,.,-8.5%,3.9%,.,
O=C(O)/C=C/C(=O)Nc1cccc2cccnc12,-7.5%,?,5.3%,1.9%,12.5%,-4.5%,.,
CO[C@H]1COC(=O)CCC[C@@H](C)[C@H](OC)COC(=O)[C@H]2CCCN2C(=O)C/C=C\[C@@H]1C,.,i[11.5 µM],4.7%[11.2 µM],.,-8.3%[11.2 µM],-6.1%[12.4 µM],.,
CCCCn1c(SCC(=O)NCc2ccco2)nc2ccc(N3CCOCC3)cc2c1=O,0.7%,?,-2.3%,-6.3%,-1.0%,-4.4%,?,
O=C(CCS(=O)(=O)c1ccc(Br)cc1)Nc1ccc(Cl)cc1F,3.9%,-4.6%,2.3%,3.3%,1.7%,3.2%,.,
CSc1ccc(/C=C(/Sc2nnc(-c3ccccc3)o2)C(=O)O)cc1,6.6%,4.2%,4.1%,3.4%,2.4%,-0.9%,.,RECQ1 conf=-3.9%;RECQ1 ADP FP=-5.2%
Cc1ccc(-n2nc(-c3ccco3)cc2C(=O)O)c(C)c1,-5.5%,20µM*,3.1%,1.2%,-1.2%,-16.4%,?,
CCn1cc(C(=O)OCC(=O)Nc2c(C)n(C)n(-c3ccccc3)c2=O)c(=O)c2ccc(C)nc21,2.4%,i,-4.1%,2.3%,-6.0%,-1.3%,.,RECQ1 conf=10.8%;RECQ1 ADP FP=?
